Bfl-1 A1 inh: caspase 3/7 activation in MEF A1-2A-BIM cells, primary screen, A1 inhibitor project, cell-based, luminescence, HTS | Caspase-Glo 3/7 luminescence, 3 h; percent of clofoctol response, vehicle zero | AID 2462, 2010 | caspase activation, % (test concentration not listed) | 0.066% of 330,000 active;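 active means over half of replicate activation scores above 10%, or exactly half above 10 with the replicate mean above 10; inconclusive means replicate mean below 10 yet half the replicates above 10; inactive means over half of replicates below 10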
VLA-4 inh: inhibition in human VLA-4 binding assay, primary screen, VLA-4 allosteric modulator project, MLPCN library, flow cytometry, VLA-4 expressing cells | Integrin alpha-4 (Homo sapiens), P13612 | ligand binding flow cytometry | inhibition, % (about 7 µM as worked out from the volumes in the protocol) | 0.2% of 330,000 active | AID 2557, 2010; in the data active means inhibition above about 50%
ALR inh: inhibitors of human ALR sulfhydryl oxidase, primary screen, biochemical, H2O2 detection, HRP-luminol luminescence, single point; 3.8% of 290,000 active; FAD-linked sulfhydryl oxidase ALR (Homo sapiens), P55789; purified ALR, DTT oxidation; inhibition, % (no concentration beside the values); AID 485317, 2010;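 active means mean replicate inhibition above about 79%, with every replicate also reaching it, limit read from the data; inconclusive means only one of the two criteria met; inactive means mean below limit and not every replicate reaching it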
AHR activator: AHR activators, primary screen, cell-based, luminescence, luciferase reporter, human. Aryl hydrocarbon receptor (Homo sapiens), P35869. AHR-responsive luciferase reporter cells. activation, % at 5 µM. 2.5% of 320,000 active. AID 2796, 2010; in the data active means activation above about 47%;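 further: 0% = vehicle wells and 100% = reference agonist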
Mot1-301 SUMO: yeast Mot1-301 growth rescue at high temperature, primary screen, SUMOylation pathway inhibitor project, S. cerevisiae, ATP luminescence, 38.5C; S. cerevisiae Mot1-301 growth rescue; percent above DMSO median, 100 means doubled; growth rescue, % at 18.8 µM; 1% of 320,000 active;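 active means every valid replicate shows activation above 250% relative to neutral control wells; inactive means the rest, any valid replicate at or below 250%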;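 further: OY570 slx delta 5 strain wells were the positive control but not used for scaling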
Efflux pump mplx: inhibitors of Candida efflux pumps in yeast, primary screen, S. cerevisiae, Nile Red, multiplex; inhibition, % at 10 µM; S. cerevisiae Candida pump triplex; AID 485275, 2010; 0.44% of 330,000 active;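 active means plate passing quality check with inhibition over a set limit, or well fluorescence over plate mean plus 4 SD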;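 further: Nile Red retained in pooled yeast measured as flow cytometry median fluorescence; 0% = buffer negative control and 100% = Enniatin B positive control; higher means more Nile Red kept so more efflux inhibition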
* marks the source's active call; other numbers are inactive results; ? = inconclusive; . = not tested or not shown. Sampled rows, rich in hits. Any-hit rate of the full collection: about 7.2%.

SMILES	Bfl-1 A1 inh	VLA-4 inh	ALR inh	AHR activator	Mot1-301 SUMO	Efflux pump mplx
COc1ccc2c(=O)c(-c3nc(C)cs3)coc2c1	-10	10	-2	21	-1	0
CCCCOc1cccc(NC(=O)CSc2nccn2C)c1	-1	10	99*	4	2	0
O=S(=O)(c1cccc(S(=O)(=O)N2CCCC2)c1)N1CCCCC1	0	-2	.	-1	-20	0
CCOC1=C/C(=C/c2c(N)n3nc(CC(=O)N4CCCCC4)sc3nc2=O)C=CC1=O	1	-9	99*	2	-18	-1
O=C(O)CCC(=O)NNc1ncnc2ccccc12	?	50*	17	21	49	0
Cc1ccc(-n2c(N)c(C(=O)Nc3c(C)n(C)n(-c4ccccc4)c3=O)c3nc4ccccc4nc32)cc1C	0	0	.	-7	-10	0
COCCCNC(=S)NNC(=S)Nc1ccccc1	0	26	96*	0	3	0
NC(=O)c1c(NC(=O)C(=O)N2CCOCC2)sc2c1CCCC2	1	11	-14	6	0	0
CC(C)(CC(=O)O)CC(=O)Nc1ccc(Oc2ccc(C(C)(C)C)cc2)nc1	-1	-4	10	0	-19	0
Cn1c(-c2ccccc2)cnc1NCc1cccc([N+](=O)[O-])c1	0	-1	43	-1	-1	0
C/C(=N\Nc1nc2ccccc2[nH]1)c1ccc(N2CCOCC2)cc1	-2	2	52	76*	-7	0
COc1ccc(S(=O)(=O)Nc2c(C(=O)O)[nH]c3ccc(OC)cc23)cc1	1	3	98*	18	9	0
O=C(NCCc1ccccc1)Nc1ccc2c(c1)OCO2	-6	4	4	71*	1	0
O=C(Nc1nccs1)c1ccc(-c2ccccc2[N+](=O)[O-])o1	2	4	-33	68*	-16	0
CCOCCCn1c(=S)[nH]c2cc(C(=O)NCCc3ccccc3)ccc2c1=O	1	-5	3	4	126	0
O=C(c1cccc(Br)c1)N1CCN(S(=O)(=O)N2CCOCC2)CC1	1	-2	-4	-4	333*	0
COc1cc(Nc2c3c(nc4ccccc24)CCC3)cc(OC)c1OC	0	2	99*	1	10	0
CCN(CC)c1ccc2ccc(=O)oc2c1	1	-5	98*	1	-9	0
CCC(=O)Nc1nnc(-c2cccs2)s1	1	20	-7	74*	14	0
O=C(COC(=O)c1cc(F)cc(F)c1)Nc1cccnc1Cl	1	1	6	0	4	0
COC(=O)CCC(C)N1CCC(Oc2ccc(C(=O)N3CCCC3)cc2)CC1 (centres undefined)	-1	0	-8	-1	-19	0
Cc1cccc(NCc2ccccc2O)c1	0	19	99*	-1	.	0
Cn1nccc1C(=O)N1CCCC(Nc2ccc(F)cc2)C1 (centres undefined)	1	14	72	3	-1	0
O=C(COC(=O)Cn1nnc2ccccc21)NC1CCCC1	1	14	5	0	4	-1
Cc1cc(C)c(O)c(-c2n[nH]c3c2C(c2cccc(O)c2)N(Cc2ccco2)C3=O)c1 (centres undefined)	1	-2	.	65*	25	0
SMILES	Bfl-1 A1 inh	VLA-4 inh	ALR inh	AHR activator	Mot1-301 SUMO	Efflux pump mplx
Cc1csc(=O)n1CCC(=O)OCC(=O)Nc1ccc(F)c(F)c1F	1	-2	1	4	47	0
Cc1ccc(C(=O)Oc2coc(CSc3nnc(NC(=O)c4cccs4)s3)cc2=O)cc1	-1	6	5	0	-2	0
COc1ccc(NCC(=O)N/N=C/c2cc([N+](=O)[O-])ccc2N2CCCC2)cc1	1	-12	-6	20	-5	0
C=CCn1c(C(CCCC)CC(O)COCCC)n[nH]c1=S (centres undefined)	2	10	92*	0	5	0
Cn1c2ccccc2c2cc(C(=O)O)ccc21	0	28	-10	2	67	0
COC(=O)c1cc(Cl)cc(Cl)c1OS(=O)(=O)N(C)C	0	13	99*	-2	-5	0
O=C1CNC(=O)N1	2	-13	16	4	0	0
CC(C)(C)OC(=O)CNC(=O)c1nc[nH]c1C(=O)N1CCNCC1	1	-1	-12	2	-4	0
Cc1ccc2c(c1)N(C(=O)CCC(=O)NCc1cccc(Br)c1)CC(C)O2 (centres undefined)	-1	2	-2	0	0	0
C=CCSc1nc(C)c2cc(C)cc(C)c2n1	-2	-7	-15	25	-3	0
COc1ccccc1NS(=O)(=O)c1ccc(C(=O)N2CCCCCC2)cc1	0	-4	10	-1	5	0
CC(C)c1nnc(NC(=O)CCC(=O)N2CCN(c3ccccc3F)CC2)s1	0	-4	2	1	24	0
O=C(CC1CC2CCC1C2)N1CCN(S(=O)(=O)c2ccccc2C(F)(F)F)CC1 (centres undefined)	8.6*	16	-16	4	-19	0
O=C(NNc1nc2ccc(F)cc2s1)c1cccc(F)c1	-10	10	98*	23	0	0
O=C(CSc1nnc(NC(=O)c2c(F)cccc2F)s1)NCc1ccc(F)cc1	1	-13	-2	-1	670*	0
COc1ccc2c(c1OC)C(=O)N1N=C(c3ccc(-c4ccccc4)cc3)CC21 (centres undefined)	0	-11	.	2	-14	0
CCCOc1ccc(C(=O)C(CN2CCCC2)c2ccccc2)cc1 (centres undefined)	0	11	96*	9	-14	0
CC(=O)N1CCN=C1SCc1cccc(C(F)(F)F)c1	1	-3	99*	6	.	0
O=C1CN(C(=O)CSc2nc(-c3ccccc3)cs2)c2ccccc2N1	0	33	-8	58*	-14	0
